Bioassay records (PubChem)
Only some compounds are listed: those with a hit (about 27% of all), similar ones and a draw of the others.
Cav32 inh: blocks human Cav3.2 T-type calcium channel; O95180; Cav3.2-expressing cells, Fluo-4 calcium fluorescence FDSS; active compounds read low; B-score at 10 µM; 100,000 tested, 4% active; AID 449739;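 active means single-dose well whose peak fluorescence ratio is a statistical outlier from its plate by either plate-standardised score or position-corrected B-score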
CYP2C9 act: increases human cytochrome P450 2C9 activity; P11712; recombinant CYP2C9, luciferin-H conversion, luminescence; active compounds read high; factor 1 = untreated enzyme, 0 = blocked; activation factor at 5 µM; 96,000 tested, 1.4% active; AID 1024;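 active means activation factor of 2 or more for CYP2C9 at a 5 µM dose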;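 further: 0 = sulfaphenazole-blocked wells and 1 = vehicle-only wells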
Target sequence (P11712 whole entry, looked up): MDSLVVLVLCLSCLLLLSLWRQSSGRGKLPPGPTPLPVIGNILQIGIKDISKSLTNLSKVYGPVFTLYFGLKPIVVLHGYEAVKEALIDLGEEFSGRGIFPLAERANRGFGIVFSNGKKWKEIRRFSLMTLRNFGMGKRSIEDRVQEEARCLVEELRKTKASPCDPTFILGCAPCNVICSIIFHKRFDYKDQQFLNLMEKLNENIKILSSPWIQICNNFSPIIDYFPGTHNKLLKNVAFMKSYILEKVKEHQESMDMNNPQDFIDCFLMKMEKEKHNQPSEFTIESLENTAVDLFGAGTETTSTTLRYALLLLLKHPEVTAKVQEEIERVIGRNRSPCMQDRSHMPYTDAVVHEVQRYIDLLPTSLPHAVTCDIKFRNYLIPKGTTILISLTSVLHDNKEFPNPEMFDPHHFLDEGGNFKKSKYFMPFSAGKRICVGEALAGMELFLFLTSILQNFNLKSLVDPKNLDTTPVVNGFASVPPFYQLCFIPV
CYP2C9 inh: human CYP2C9 inhibition; AID 777; 96,000 tested, 20% active; inhibition, % at 5 µM; CYP2C9 Supersomes, luciferin-H conversion, luminescence; P11712;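 active means blocking of liver enzyme CYP2C9 beyond about 50% at 5 µM, limit read from the data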
CYP2C19 act: increases human CYP2C19 enzyme activity | P33261 | recombinant CYP2C19, luciferin-H EGE luminescence; active compounds read high; 0 = fully inhibited enzyme, 1 = untreated enzyme | activation factor at 5 µM | 96,000 tested, under 10 active | AID 1025;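 active means activation factor of at least 2 at 5 µM in the primary screen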;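 further: 0 = wells with 2.5 mM tranylcypromine and 1 = vehicle-only wells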
CYP2C19 inh: blocks human cytochrome P450 2C19; P33261; CYP2C19 Supersomes, luciferin-H EGE luminescence, 30 min; inhibition, % at 5 µM; 96,000 tested, 21% active; AID 778;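 active means CYP2C19 inhibition above a set limit at 5 µM in the primary screen, cut at about 50% in these data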;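 further: plate controls were negative control wells for no effect and 2.5 mM tranylcypromine positive control for full effect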
Starred values were filed as active, the others as inactive.

Cn1c(CNc2ccccc2O)nc2ccccc21 was read as Cav32 inh 0.389, CYP2C9 act 0.9, CYP2C9 inh 12.6, CYP2C19 act 0.3 and CYP2C19 inh 69.8*.
COc1ccc2c(c1)N(C(=O)CSc1n[nH]c(C)n1)C(C)(C)C=C2C was read as Cav32 inh -1.06, CYP2C9 act 1, CYP2C9 inh 4.5, CYP2C19 act 0.6 and CYP2C19 inh 42.2.
`CCOC(=O)N1CCC(NC(=O)c2ccc(CS(=O)(=O)c3ccc(OC)cc3)o2)CC1` gave Cav32 inh 0.79, CYP2C9 act 0.1, CYP2C9 inh 92.8*, CYP2C19 act 1 and CYP2C19 inh -2.9.
Screening CCc1cc(C(=O)Cc2nc3ccccc3[nH]2)c(O)cc1O returned Cav32 inh 0.756, CYP2C9 act 0.5, CYP2C9 inh 53.7*, CYP2C19 act 0.1 and CYP2C19 inh 86.6*.
`COc1ccc(NC2=C(C(C)=O)C(c3ccc4c(c3)OCO4)C(C(C)=O)C(C)(O)C2)cc1` (configuration not stated) gave Cav32 inh 0.371, CYP2C9 act 0.2, CYP2C9 inh 77.9*, CYP2C19 act 0.3 and CYP2C19 inh 72.4*.
Cc1cnnn1-c1ccc(C(=O)CCl)cc1 was read as Cav32 inh 0.775, CYP2C9 act 1.1, CYP2C9 inh -13.6, CYP2C19 act 1.3 and CYP2C19 inh -25.9.
Screening CCSc1nnc(NC(=O)CSc2nccn2-c2cc(C)cc(C)c2)s1 returned Cav32 inh -0.62, CYP2C9 act 0.5, CYP2C9 inh 50.0*, CYP2C19 act 0.8 and CYP2C19 inh 18.4.
`COC(=O)CSc1nc(-c2ccc(F)cc2)cc(C(F)(F)F)n1` gave Cav32 inh -0.446.
Screening CCOCCOCN(C#N)c1nc(OC)nc(N(C)C)n1 returned Cav32 inh 0.294, CYP2C9 act 1.4, CYP2C9 inh -44.2, CYP2C19 act 0.4 and CYP2C19 inh 64.4*.
For Cn1c(CSc2nc3ccccc3n2C)nc2ccccc21 the results were Cav32 inh 0.02, CYP2C9 act 0.9, CYP2C9 inh 13.2, CYP2C19 act 0.2 and CYP2C19 inh 83.9*.
CCC(=O)c1ccc(OCCSc2ncccn2)cc1 was read as Cav32 inh 1.09, CYP2C9 act 1.1, CYP2C9 inh -10.0, CYP2C19 act 1 and CYP2C19 inh -1.0.
`Cc1cc(N2CCCC2=O)cc(C)c1CN1C(=O)c2ccccc2C1=O` gave Cav32 inh -0.0661.
For CC(=O)N1CCC(N(CCCOC(C)C)C(=O)Nc2ccc(Cl)cc2)CC1 the results were Cav32 inh -0.0272.
Screening CCC(C)[C@@H](C(=O)Nc1ccc2c(c1)OCO2)N1Cc2ccccc2C1=O (some centres not stated) returned Cav32 inh -1.27, CYP2C9 act 0.5, CYP2C9 inh 50.7*, CYP2C19 act 0.3 and CYP2C19 inh 68.7*.
COc1ccc(N(C(=O)c2ccco2)S(=O)(=O)c2cc(Cl)c(Cl)cc2Cl)cc1 was read as Cav32 inh -4.3, CYP2C9 act 0.1, CYP2C9 inh 94.4*, CYP2C19 act 0 and CYP2C19 inh 97.1*.
Screening O=c1cc(C(F)F)oc2c1ccc1ccccc12 returned Cav32 inh -0.127, CYP2C9 act 1.2, CYP2C9 inh -24.1, CYP2C19 act 0.7 and CYP2C19 inh 33.5.
For O=c1oc2ccccc2c(Nc2cccc3ccccc23)c1[N+](=O)[O-] the results were Cav32 inh -3.07, CYP2C9 act 0.4, CYP2C9 inh 62.2*, CYP2C19 act 0.1 and CYP2C19 inh 90.9*.
Screening CCOc1ccccc1OCCn1nnc2ccccc21 returned Cav32 inh 0.108, CYP2C9 act 1.8, CYP2C9 inh -76.4, CYP2C19 act 0.2 and CYP2C19 inh 83.2*.
For COCc1nnc(NC(=O)CCSc2ccccc2)s1 the results were Cav32 inh 0.00561, CYP2C9 act 0.9, CYP2C9 inh 5.2, CYP2C19 act 0.7 and CYP2C19 inh 29.8.
`CCOC(=O)c1cc2sccc2n1CC(=O)N1CCc2ccccc21` gave Cav32 inh -0.0705, CYP2C9 act 0.7, CYP2C9 inh 25.4, CYP2C19 act 0.9 and CYP2C19 inh 14.6.
Cn1c(CSCc2ccccc2)nnc1SCC(=O)Nc1nccs1 was read as Cav32 inh 0.0406.
For CC(=O)c1cccc(NC(=O)NC(C)c2ccncc2)c1 (configuration not stated) the results were Cav32 inh -0.022, CYP2C9 act 0.1, CYP2C9 inh 93.8*, CYP2C19 act 0.2 and CYP2C19 inh 85.0*.
Screening COC(=O)c1sc(S(=O)(=O)N2CCC(C)CC2)c(C(=O)OC)c1C returned Cav32 inh -1.35, CYP2C9 act 0.5, CYP2C9 inh 46.0, CYP2C19 act 0.6 and CYP2C19 inh 39.8.
Screening CCCn1c(SCC(=O)c2ccc(OC)c(OC)c2)nc2c1c(=O)n(C)c(=O)n2C returned Cav32 inh -0.991.
`CCCCN1C(N)=NC[C@@H]1C(C)O` (some centres not stated) gave Cav32 inh 0.0106.
Cn1cccc1CNC(=O)Nc1ccccc1 was read as Cav32 inh 0.0285, CYP2C9 act 0.6, CYP2C9 inh 36.9, CYP2C19 act 0.2 and CYP2C19 inh 75.3*.
CCOc1ccc(-n2c(SCC(=O)NCc3ccco3)nnc2-c2c[nH]c3ccccc23)cc1 was read as Cav32 inh -3.52, CYP2C9 act 0.4, CYP2C9 inh 60.0*, CYP2C19 act 0.9 and CYP2C19 inh 6.7.
`O=C(NCc1ccc2c(c1)OCO2)c1nn2cccnc2c1Cl` gave Cav32 inh -0.201, CYP2C9 act 0.9, CYP2C9 inh 11.5, CYP2C19 act 0.6 and CYP2C19 inh 41.1.
For CCn1cc(CNC(=O)CCSc2nc(-c3ccco3)cc(C(F)(F)F)n2)cn1 the results were Cav32 inh 0.395, CYP2C9 act 0.8, CYP2C9 inh 19.1, CYP2C19 act 0.8 and CYP2C19 inh 24.3.
For CC(C)CC(CO)N1CCN(C(=O)c2ccc(Cl)c(Cl)c2)CCC1=O (configuration not stated) the results were Cav32 inh 1.23.
Cc1cc(N)n(-c2ccc3ccccc3c2)n1 was read as Cav32 inh 1.17, CYP2C9 act 1, CYP2C9 inh 0.9, CYP2C19 act 0.9 and CYP2C19 inh 11.7.
